About 3,300 (8.5%) of roughly 39,000 compounds were called active. This excerpt belongs to a sample that is enriched for actives.
What follows are compounds tested on HepG2 (assay: cytotoxicity call (relative viability < 0.9)). Details: 10 µM.

Structure (SMILES) | cytotoxicity call
C[C@@H]1CCCCO[C@@H](CN(C)Cc2ccc3c(c2)OCO3)[C@@H](C)CN([C@H](C)CO)C(=O)c2cc(NC(=O)Nc3ccc(C(F)(F)F)cc3)ccc2O1 | active
CC(=O)OC1CC(OC(C)=O)C2(C)C(CC(=O)C3(C)C2CCC2(C)C(c4ccoc4)OC(=O)C4OC423)C1(C)C (stereo not given) | inactive
CCN(CC)CCNc1ccc(COc2ccccc2/C=C(C)/C=C/C(=O)NO)c2sc3ccccc3c(=O)c12 | inactive
O=C(NCc1nc2ccccc2[nH]1)C1=C[C@@H](c2ccc(C(F)(F)F)cc2)C[C@@H](OCc2ccc(CO)cc2)O1 | inactive
C[C@H](CO)N1C[C@H](C)[C@H](CN(C)C(=O)Nc2ccc(F)cc2)Oc2ncc(C#Cc3ccc(C(F)(F)F)cc3)cc2C1=O | inactive
C[C@@H]1CN([C@H](C)CO)C(=O)c2cccc(NC(=O)c3cnccn3)c2O[C@@H]1CN(C)Cc1ccc(C(=O)O)cc1 | inactive
C[C@H]1CCCCO[C@H](CN(C)S(=O)(=O)c2ccc(F)cc2)[C@@H](C)CN([C@@H](C)CO)C(=O)c2cc(NS(=O)(=O)c3ccc(Cl)cc3)ccc2O1 | active
Cc1noc(C)c1S(=O)(=O)Nc1ccc2c(c1)CC(=O)N([C@H](C)CO)C[C@@H](C)[C@H](CN(C)Cc1ccc(Oc3ccccc3)cc1)O2 | inactive
C[C@H]1CN([C@@H](C)CO)C(=O)c2cc(C3=CCCCC3)cnc2O[C@@H]1CN(C)C(=O)CN1CCOCC1 | inactive
CO[C@H]1CN(C)C(=O)c2cc(NC(=O)Nc3cccc(Cl)c3)ccc2OC[C@H](C)N(C(=O)Nc2c(C)noc2C)C[C@@H]1C | inactive
COc1ccc(CN(C)C[C@@H]2Oc3ccc(NS(=O)(=O)c4cn(C)cn4)cc3CC(=O)N([C@@H](C)CO)C[C@@H]2C)cc1 | inactive
CC(=O)N1CCN(CC(=O)NS(=O)(=O)c2ccccc2)CC1 | inactive
O=C(N[C@H](NC(=S)Nc1ccc(F)c([N+](=O)[O-])c1)C(Cl)(Cl)Cl)C(c1ccccc1)c1ccccc1 | active
Cc1noc(C)c1S(=O)(=O)N(C)C[C@@H]1Oc2ccc(NS(=O)(=O)c3cn(C)cn3)cc2CC(=O)N([C@@H](C)CO)C[C@H]1C | inactive
C[C@H]1CN([C@@H](C)CO)C(=O)c2ccccc2-c2ccccc2CO[C@@H]1CN(C)C(=O)Nc1ccc(-c2ccccc2)cc1 | inactive
C[C@@H]1CCCCO[C@H](CN(C)S(=O)(=O)c2ccc(F)cc2)[C@@H](C)CN([C@H](C)CO)C(=O)c2cc(NS(=O)(=O)c3ccc(Cl)cc3)ccc2O1 | inactive
O=C(CCCl)NCCc1ccccc1 | inactive
CC(C)NC(=O)N(C)C[C@@H]1Oc2cc(C#Cc3ccc(F)cc3)ccc2S(=O)(=O)N([C@@H](C)CO)C[C@@H]1C | inactive
Cc1ccc(S(=O)(=O)Nc2ccc3c(c2)C(=O)N([C@H](C)CO)C[C@H](C)[C@@H](CN(C)Cc2ccc(Cl)c(Cl)c2)O3)cc1 | active
C[C@H](CO)N1C[C@H](C)[C@H](CN(C)Cc2ccc(Cl)c(Cl)c2)OCCCC[C@H](C)Oc2ccc(NC(=O)Nc3ccccc3)cc2C1=O | inactive
C[C@@H]1CCCCO[C@H](CN(C)CC2CCCCC2)[C@H](C)CN([C@H](C)CO)C(=O)c2cc(NC(=O)Nc3cccc4ccccc34)ccc2O1 | active
C[C@H]1CCCCO[C@H](CN(C)S(=O)(=O)c2cccs2)[C@@H](C)CN([C@@H](C)CO)C(=O)c2cc(NS(=O)(=O)c3cn(C)cn3)ccc2O1 | inactive
Cc1noc(C)c1NC(=O)Nc1ccc2c(c1)C(=O)N([C@@H](C)CO)C[C@@H](C)[C@H](CN(C)Cc1ccc(Cl)c(Cl)c1)OCCCC[C@@H](C)O2 | active

Structure (SMILES) | cytotoxicity call
CN1N=C(N)c2cn([C@@H]3O[C@H](COP(=O)(O)O)[C@@H](O)[C@H]3O)c3ncnc1c23 | inactive
CC(=O)OC12COC1CC(O)C1(C)C(=O)C(O)C3=C(C)C(OC(=O)C(O)C(NC(=O)OC(C)(C)C)c4ccccc4)CC(O)(C(OC(=O)c4ccccc4)C21)C3(C)C.O.O.O (stereo not given) | active
COC1(NC(=O)CSCC#N)C(=O)N2C(C(=O)[O-])=C(CSc3nnnn3C)CSC21.[Na+] (stereo not given) | inactive
C[C@H]1CN([C@@H](C)CO)C(=O)c2cc(C#CCC3CCCC3)cnc2O[C@@H]1CN(C)C(=O)c1cnccn1 | inactive
CNC[C@H]1Oc2c(NS(=O)(=O)c3cn(C)cn3)cccc2C(=O)N([C@@H](C)CO)C[C@@H]1C | inactive
NCC1OC(OC2C(N)CC(N)C(OC3OC(CO)C(O)C(N)C3O)C2O)C(N)CC1O (stereo not given) | inactive
CC(=O)N[C@@H](CCC(=O)O)C(=O)O | inactive
C[C@H]1CN([C@@H](C)CO)C(=O)c2cc(NS(=O)(=O)c3ccc(F)cc3)ccc2O[C@@H]1CN(C)S(=O)(=O)c1cn(C)cn1 | inactive
COc1c(C)cc(-c2cc3c(c(CCc4ccccc4)n2)[Si](C(C)C)(C(C)C)O[C@H]3c2ccccc2)cc1C | inactive
C[C@@H]1CN([C@H](C)CO)C(=O)Cc2cc(NC(=O)Cc3ccccc3)ccc2O[C@H]1CN(C)Cc1ccc(Cl)c(Cl)c1 | inactive
C[C@H](CO)N1C[C@H](C)[C@@H](CN(C)S(=O)(=O)c2cn(C)cn2)Oc2c(NC(=O)Cc3ccccc3)cccc2C1=O | inactive
O=C1CCNCCN1 | inactive
COc1ccc(S(=O)(=O)Nc2ccc3c(c2)C(=O)N([C@H](C)CO)C[C@H](C)[C@H](CN(C)Cc2ccc4c(c2)OCO4)OCCCC[C@H](C)O3)cc1 | active
O=C(C[C@H]1CC[C@H]2[C@@H](COC[C@H](O)CN2Cc2cc(F)ccc2F)O1)N[C@H]1CCN(Cc2ccccc2)C1 | inactive
Nc1cccc(O)c1 | inactive
Cn1c(=O)c2[nH]c(-[n+]3ccc(C(=O)O)cc3)nc2n(C)c1=O | active
C[C@H](CO)N1C[C@H](C)[C@@H](CN(C)C(=O)NC2CCCCC2)OCc2ccccc2-c2c(n(C)c3ccccc23)C1=O | inactive
CCOc1ccc2nc(S(N)(=O)=O)sc2c1 | inactive
C[C@@H]1CN([C@H](C)CO)C(=O)Cc2cc(NS(=O)(=O)c3cccs3)ccc2O[C@@H]1CN(C)Cc1ccc(Oc2ccccc2)cc1 | active
C[C@@H]1CCCCO[C@H](CN(C)Cc2ccc(C(=O)O)cc2)[C@@H](C)CN([C@@H](C)CO)C(=O)c2cc(NC(=O)c3ccccc3)ccc2O1 | inactive
C[C@H](CO)N1C[C@H](C)[C@H](CN(C)Cc2ccc(-c3ccccc3)cc2)Oc2ccc(NC(=O)CCC(F)(F)F)cc2CC1=O | inactive
CN1CCN(C(=O)C[C@@H]2C[C@H]3c4cc(NC(=O)c5ccc6c(c5)OCO6)ccc4O[C@H]3[C@H](CO)O2)CC1 | inactive
